Data on 40 sequences can be found in the supplement of paper PMC6555819.

The first test deals with RARb homodimer (NR concentration 270 nM). In words: PBM binding z-score (relative to random genomic background probes); higher = stronger binding; sequences stand for … in GC…GCGATTGACAGCGTAGAATGAAGG
In outline: (§1)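 Ligand-free nuclear receptor dimers were applied to custom Agilent 4×180K protein-binding microarrays whose double-stranded probes carried direct-repeat seeds, single-nucleotide variants, half-site ablations and random human genomic background sequences in 34-nt variable regions. Incubation lasted 1 h. Binding z-scores were computed against the random background probes from regression-normalized fluorescence.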
For the sequence GCTCGGAGGACAAGGTCAGTGCTTTGTCCGTAGA, the PBM binding z-score was 3.23.

In the case of CCGTGTAGGTTATGGGGCATTCAGGCAACGGTGA, the PBM binding z-score stood at 1.3.

In the case of ATCTCTAGGTAAACGTTCAGTGAATCCCGAGGAT, the PBM binding z-score was -0.498.

Turning to GGAACGAGGGCATAGTTGATAGCATCTGTCGACG, the PBM binding z-score was 0.536.

With CCTACTGGTCCATTCAGAGGTCATTGATCATATG, the PBM binding z-score was 4.13.

With TCTGGTTGGTCACGGAGGTCACACACGACGGGTA, the PBM binding z-score came out at 4.58.

CGCACTAGGTCAGAACAGGACAGTGAAGGATGAT came in with a PBM binding z-score of 2.18.

TCTTGTAGATCAGTAGAGGTTAAGAAAGTGCGCT had a PBM binding z-score of 1.26.

CAGCCTAGGTCAGGGCTAGTATAGGAGGAACGTT came in with a PBM binding z-score of 2.38.

As to CAAACTAGGTCACAGAGCTCAAAGTCCGTGCGTA, the PBM binding z-score stood at 3.35.

Sequence CGAACTAGGTCATCCAGGACAGTTAATACATTGA gave a PBM binding z-score of 3.

The sequence CTCGAAAGGTCGGTTTAGGTGAGTATACGGATAA displayed a PBM binding z-score of 1.77.

On to CGTCCAAGGTCAATGCTAGGTCATTGAAAGCATT, for which the PBM binding z-score is 4.92.

CCGACTGGGGCAGAAAGGTTCCCATACCATCCGG: the PBM binding z-score amounted to 0.053.

The sequence CCTACTGGGCCAAAAGGGTCATTGATGCCGATAA came in with a PBM binding z-score of 3.22.

The sequence TCGAGTAGGTTAGGGGCACTCAGAATGGCGTCGA came in with a PBM binding z-score of 0.798.

TCTGCTAGGCCAGTTGGTCAGCTAACGAGCTGCC yielded a PBM binding z-score of -0.0493.

ATCTCTAGGTTAGACTCAGTTCAGTGAAGAACGC registered a PBM binding z-score of 1.37.

For the sequence GCTTGTAGATCAAGGTTAAGAATGACTAAGCTAA, the PBM binding z-score is 0.438.

The sequence CGTCATAGTTCAACTAAGGTAACGTAAAGCACGC registered a PBM binding z-score of 2.62.

Sequence AGCCAAAGTTCATCTAGGTAACGTAAGATATGCT displayed a PBM binding z-score of 4.1.

Consider TCTTGTAGAACAACAGGAGGTTAAGAAAGATCGA, for which the PBM binding z-score turned out to be 0.958.

Turning to TCTTGTAGATCAGCAGGGTAAGAAAGCTGGCCAA, the PBM binding z-score is -0.187.

ACAGACAGGTGAGTGCAGGTAACTCAGCTGGACG came in with a PBM binding z-score of -0.104.

As for GCTAGCAGGCCATTTGGGTCCCTCAATGACGGGC, the PBM binding z-score is -0.901.

Sequence TCGAGTAGGTTACCAATGGGGCATCCAGCTTTCT had a PBM binding z-score of 0.918.

Turning to TCATATAGGTAAAGGTGAAATTCGAACGATATGA, the PBM binding z-score is 1.3.

For the sequence GCATATAGGTAATACAAGGTGAAAGTACGATTGT, the PBM binding z-score was 0.886.

TCTTGTAGATCAGCAGGTCAAGAAAGCTGGCCAA registered a PBM binding z-score of 2.13.

Consider CCTTACGGGTCACTGACAGGTTATAGCATTTGGA, for which the PBM binding z-score turned out to be 3.39.

For the sequence ATCTCTAGGTAACAAGTTCAATGAAAGAGAGGAC, the PBM binding z-score is 2.24.

Consider CGTCCAAGGTCAGCAGGTCAATGAAAGCGACGTG, for which the PBM binding z-score was determined as 5.24.

Turning to CCTTACGGGTCAAGGTTATGGCACGGGTGGTACG, the PBM binding z-score was found to be 3.66.

ACGATTAGTTGAGACGAGGGCAACCGATAGGTTG returned a PBM binding z-score of 0.939.

CCGACTGTGGCAGAAAGGTTACCATACCATCCGG showed a PBM binding z-score of 1.82.

In turn, TCTATTAGTTGATGAGGGCAACCGAAACAGCGGA yielded a PBM binding z-score of 1.27.

On to CCTACTGGGCCAAGGTCATTAATCAGTCAAAGCA, for which the PBM binding z-score came to 3.03.

As to CGAACTAGGTCATTGACAGGACAGTGATTAGTAA, the PBM binding z-score came to 2.83.

As for TCAGACAGGTGAAGGTAGCTCAGGTACGCAGTCG, the PBM binding z-score was found to be 0.62.

Turning to AGTCAAAGTTCAGGACGAGGTGACGTAAAGCACG, the PBM binding z-score stood at 3.64.

In a further test the test system is RARg:RXRa (NR concentration 270 nM, RXRa partner concentration 90 nM). Described as above. In outline:
as §1
For the sequence GCTCGGAGGACAAGGTCAGTGCTTTGTCCGTAGA, the PBM binding z-score was found to be 2.82.

Consider CCGTGTAGGTTATGGGGCATTCAGGCAACGGTGA, for which the PBM binding z-score came to 0.81.

ATCTCTAGGTAAACGTTCAGTGAATCCCGAGGAT gave a PBM binding z-score of 0.172.

For the sequence GGAACGAGGGCATAGTTGATAGCATCTGTCGACG, the PBM binding z-score was determined as 0.949.

With CCTACTGGTCCATTCAGAGGTCATTGATCATATG, the PBM binding z-score came out at 3.66.

In the case of TCTGGTTGGTCACGGAGGTCACACACGACGGGTA, the PBM binding z-score was found to be 4.91.

Sequence CGCACTAGGTCAGAACAGGACAGTGAAGGATGAT showed a PBM binding z-score of 2.44.

For TCTTGTAGATCAGTAGAGGTTAAGAAAGTGCGCT, the PBM binding z-score was determined as 0.475.

As for CAGCCTAGGTCAGGGCTAGTATAGGAGGAACGTT, the PBM binding z-score came to 2.93.

Sequence CAAACTAGGTCACAGAGCTCAAAGTCCGTGCGTA had a PBM binding z-score of 4.37.

CGAACTAGGTCATCCAGGACAGTTAATACATTGA: the PBM binding z-score was determined as 3.93.

The sequence CTCGAAAGGTCGGTTTAGGTGAGTATACGGATAA displayed a PBM binding z-score of 2.33.

In turn, CGTCCAAGGTCAATGCTAGGTCATTGAAAGCATT came in with a PBM binding z-score of 7.82.

For CCGACTGGGGCAGAAAGGTTCCCATACCATCCGG, the PBM binding z-score is -0.0575.

CCTACTGGGCCAAAAGGGTCATTGATGCCGATAA gave a PBM binding z-score of 3.29.

With TCGAGTAGGTTAGGGGCACTCAGAATGGCGTCGA, the PBM binding z-score was found to be 0.322.

TCTGCTAGGCCAGTTGGTCAGCTAACGAGCTGCC yielded a PBM binding z-score of -0.411.

As for ATCTCTAGGTTAGACTCAGTTCAGTGAAGAACGC, the PBM binding z-score is 1.4.

GCTTGTAGATCAAGGTTAAGAATGACTAAGCTAA: the PBM binding z-score was found to be 0.397.

CGTCATAGTTCAACTAAGGTAACGTAAAGCACGC displayed a PBM binding z-score of 3.44.

As for AGCCAAAGTTCATCTAGGTAACGTAAGATATGCT, the PBM binding z-score was determined as 5.56.

With TCTTGTAGAACAACAGGAGGTTAAGAAAGATCGA, the PBM binding z-score came out at 0.377.

Take TCTTGTAGATCAGCAGGGTAAGAAAGCTGGCCAA: the PBM binding z-score was -0.327.

In the case of ACAGACAGGTGAGTGCAGGTAACTCAGCTGGACG, the PBM binding z-score stood at 0.091.

With GCTAGCAGGCCATTTGGGTCCCTCAATGACGGGC, the PBM binding z-score is -0.417.

In turn, TCGAGTAGGTTACCAATGGGGCATCCAGCTTTCT came in with a PBM binding z-score of 1.39.

TCATATAGGTAAAGGTGAAATTCGAACGATATGA returned a PBM binding z-score of 1.56.

GCATATAGGTAATACAAGGTGAAAGTACGATTGT registered a PBM binding z-score of 0.699.

TCTTGTAGATCAGCAGGTCAAGAAAGCTGGCCAA had a PBM binding z-score of 2.22.

CCTTACGGGTCACTGACAGGTTATAGCATTTGGA came in with a PBM binding z-score of 6.19.

On to ATCTCTAGGTAACAAGTTCAATGAAAGAGAGGAC, for which the PBM binding z-score amounted to 2.06.

CGTCCAAGGTCAGCAGGTCAATGAAAGCGACGTG yielded a PBM binding z-score of 6.59.

The sequence CCTTACGGGTCAAGGTTATGGCACGGGTGGTACG gave a PBM binding z-score of 5.06.

Consider ACGATTAGTTGAGACGAGGGCAACCGATAGGTTG, for which the PBM binding z-score is 0.385.

For the sequence CCGACTGTGGCAGAAAGGTTACCATACCATCCGG, the PBM binding z-score is 1.02.

The sequence TCTATTAGTTGATGAGGGCAACCGAAACAGCGGA had a PBM binding z-score of 0.771.

The sequence CCTACTGGGCCAAGGTCATTAATCAGTCAAAGCA returned a PBM binding z-score of 3.21.

On to CGAACTAGGTCATTGACAGGACAGTGATTAGTAA, for which the PBM binding z-score amounted to 4.5.

TCAGACAGGTGAAGGTAGCTCAGGTACGCAGTCG had a PBM binding z-score of 0.413.

AGTCAAAGTTCAGGACGAGGTGACGTAAAGCACG came in with a PBM binding z-score of 5.69.
